These results are taken from PubChem BioAssay AID1942 (Johns Hopkins Ion Channel Center, 2009).

The structures appear in SMILES notation. The campaign covered roughly 2,400 compounds. About 580 (24%) were called active. The list is a sample of the results. A number with no mark means an inactive call.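 Rule for the calls: active = activity change at or above the mean plus 3 SD of buffer wells without dofetilide, per plate; inactive = the rest.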

The target of this assay is Potassium voltage-gated channel subfamily KQT member 2 (Rattus norvegicus) (UniProt O88943). Nature of the assay: rat KCNQ2 channel activation by compounds alone, confirmation, counter-screen for hERG block protector project, cell-based, CHO, FluxOR thallium flux (AID 1942).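 Note: normalized value minus buffer-control mean plus three SD of buffer wells.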 As to conditions: CHO-KCNQ2 cells, FluxOR thallium flux fluorescence; at 10 µM; active compounds read high. Background: The purpose of a counterscreen is to sort out artefacts and off-target activity.
Potassium voltage-gated channel subfamily KQT member 2 (Rattus norvegicus), sequence (O88943 whole entry, looked up): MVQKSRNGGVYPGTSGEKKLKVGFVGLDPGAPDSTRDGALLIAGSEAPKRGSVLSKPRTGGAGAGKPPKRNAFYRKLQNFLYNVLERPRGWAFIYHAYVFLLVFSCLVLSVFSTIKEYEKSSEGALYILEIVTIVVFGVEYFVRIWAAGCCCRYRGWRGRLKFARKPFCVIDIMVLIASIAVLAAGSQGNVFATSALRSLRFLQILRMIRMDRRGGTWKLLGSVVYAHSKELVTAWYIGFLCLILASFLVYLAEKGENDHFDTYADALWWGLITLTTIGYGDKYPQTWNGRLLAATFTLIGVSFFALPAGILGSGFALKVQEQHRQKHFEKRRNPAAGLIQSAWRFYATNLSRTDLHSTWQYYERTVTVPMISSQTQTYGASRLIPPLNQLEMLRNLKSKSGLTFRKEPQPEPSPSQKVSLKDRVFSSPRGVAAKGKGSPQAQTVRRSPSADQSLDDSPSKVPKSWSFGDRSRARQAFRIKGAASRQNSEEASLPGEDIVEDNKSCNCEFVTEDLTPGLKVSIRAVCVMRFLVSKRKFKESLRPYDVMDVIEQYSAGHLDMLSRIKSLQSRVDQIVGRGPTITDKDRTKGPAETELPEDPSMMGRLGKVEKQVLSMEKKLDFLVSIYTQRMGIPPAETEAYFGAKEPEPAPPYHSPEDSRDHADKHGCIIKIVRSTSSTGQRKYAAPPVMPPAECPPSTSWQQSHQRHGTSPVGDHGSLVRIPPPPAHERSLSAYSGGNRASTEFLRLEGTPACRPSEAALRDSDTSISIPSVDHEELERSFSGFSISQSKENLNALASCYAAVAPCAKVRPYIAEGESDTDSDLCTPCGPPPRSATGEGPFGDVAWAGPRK
In the case of `COc1cccc(NC(=S)NC(C)c2ccc(OC)c(OC)c2)c1` (stereo not given), the activity change, less the hit threshold is -23.4%.

`COc1ccc(S(=O)(=O)N2CCN(C(=O)CNC(=O)c3ccc4c(c3)OCO4)CC2)cc1`: the activity change, less the hit threshold was -12.9%. In the case of `CCOC(=O)c1nnsc1NC(C)=O`, the activity change, less the hit threshold is -19.7%. For `O=C(N/N=C/c1ccsc1)C1CC1`, the activity change, less the hit threshold is -15.9%. The result for `CCOC(=O)c1nnn(CC(=O)Nc2ccccc2OC)c1C(=O)OCC` reads -15.8%; that for `Cc1ccc(C(=O)Nc2nc(=O)n(C)s2)cc1`, -12%. `CCC(C)(C)NC(=O)c1ccc(Sc2nncn2C)c([N+](=O)[O-])c1`: the activity change, less the hit threshold was -20.1%. For the compound `Cc1onc(-c2ccccc2)c1C(=O)NC(=S)Nc1sc2c(c1C#N)CCCC2`, the activity change, less the hit threshold was -12.6%.

For the compound `O=C(NC(=S)N(CCc1ccccc1)CCc1ccccc1)c1ccco1`, the activity change, less the hit threshold is 36% (active).

For the compound `COc1ccccc1C(=O)NNC(=O)C(=O)NCc1ccccc1`, the activity change, less the hit threshold is 18.8% (active). For `Cc1ccc(NC(=O)c2c([N+](=O)[O-])c(C(C)(C)C)nn2C)cc1`, the activity change, less the hit threshold was -17.2%. `COc1ccc(/C=N/NC(=O)c2ccncc2)cc1CN1CCCc2ccccc21`: the activity change, less the hit threshold was -22.8%.

Regarding `S=C(NCCc1ccccc1)NCCN1CCOCC1`, the activity change, less the hit threshold is -16.4%. The result for `O=C(N/N=C/c1ccc2cccc(OCc3ccccc3)c2n1)c1ccc(Br)cc1` reads -9.5%; that for `CCc1ccc(NC(=S)NC(=O)c2c(-c3ccccc3Cl)noc2C)cc1`, -17.1%; that for `CC1=CN2C(=N)/C(=C/c3ccc(Sc4ccc(Cl)cc4)o3)C(=O)N=C2S1`, -17.8%. For `CNC(=O)c1cc(C(=O)c2ccc(F)cc2C(F)(F)F)c[nH]1`, the activity change, less the hit threshold was -11.8%.

Regarding `COc1ccc(-c2nc(=S)c3c([nH]2)Oc2ccc(C)cc2C3)cc1O`, the activity change, less the hit threshold is -18.3%. Turning to `Cc1cc(-c2nnc(SCC(=O)Nc3ccc(C(F)(F)F)cc3)n2C)no1`, the activity change, less the hit threshold was -23.1%. In the case of `O=C(NC(=S)Nc1nc2c(s1)CSc1ccccc1-2)c1ccccc1`, the activity change, less the hit threshold is -2.4%. As to `O=C(NCC1CCCCC1)c1cccnc1Cl`, the activity change, less the hit threshold was -17.7%. For the compound `O=C(NCc1cccs1)C1CCC(CNS(=O)(=O)c2cccs2)CC1` (stereo not given), the activity change, less the hit threshold is -28.1%. With `NC(=O)Cn1c2[n+](c3ccccc31)CC(O)CS2` (stereo not given), the activity change, less the hit threshold was -19.2%.

For the compound `CCCn1c(SCC(N)=O)nc2c(c1=O)C1(CCCC1)Cc1ccccc1-2`, the activity change, less the hit threshold is -2.1%. Then `Cc1ccc2nc(-c3ccncc3)cc(C(=O)Nc3ccc4c(c3)OCCO4)c2c1`, with -19.5%; and `COCCNC(=O)C1CCN(S(=O)(=O)N2CCC3(CC2)OCCO3)CC1`, with -21.8%.

Turning to `COC(=O)c1cc(-c2ccc(C)cc2)n[nH]1`, the activity change, less the hit threshold is -3.5%. Regarding `CCOC(=O)c1c(C)cccc1OCC(N)=O`, the activity change, less the hit threshold is -12.7%. Take `Cc1ccc(C)c(/C=C/C(=O)c2ccccc(=O)c2O)c1`: the activity change, less the hit threshold was 29.3% (active). In the case of `CC1=NN(c2ccccc2)C(=O)C1C(=O)c1ccc(Cl)cc1` (stereo not given), the activity change, less the hit threshold is -0.6%. As for `Nc1cc(=O)[nH]c(SCC(=O)N2CCCCC2)n1`, the activity change, less the hit threshold is -21.9%. In the case of `CCCCc1c(C)[nH]c(C(=O)OCC)c1C`, the activity change, less the hit threshold was -19.3%. In the case of `O=C(NCCOC(=O)c1ccc([N+](=O)[O-])cc1)c1cccnc1`, the activity change, less the hit threshold is -12.2%.

In the case of `Cn1cc(/C=N/n2cnc3scc(-c4ccc(Cl)cc4)c3c2=O)c2ccccc21`, the activity change, less the hit threshold was -18.8%. Consider `Oc1c(Br)cc(Br)cc1C=Nc1ccc2[nH]ncc2c1`, for which the activity change, less the hit threshold was 33% (active).

On to `CC1(OC(=O)C2CCCC2)C(=O)C=C2C=C(c3ccc(C#N)cc3)OC=C2C1=O` (stereo not given), for which the activity change, less the hit threshold is -18.1%.

Consider `Cc1nc(-c2nc(-c3c(C(=O)NNC(=O)c4ccc(Cl)cc4)noc3C)cs2)cs1`, for which the activity change, less the hit threshold was -1.2%.

Turning to `CC(=O)NC1C(Oc2ccccc2C)OC(CO)C(O)C1O` (stereo not given), the activity change, less the hit threshold was -8.8%. Turning to `Cc1sc2ncnc(SCC(=O)NC(=O)c3cccn3C)c2c1C`, the activity change, less the hit threshold was -2.4%. Regarding `COc1ccccc1C(=O)NNC(=O)C(=O)Nc1ccc(C)cc1`, the activity change, less the hit threshold was 132% (active). For the compound `O=C(Nc1ccc(-c2csc(Nc3cccc(C(F)(F)F)c3)n2)cc1)c1ccccc1`, the activity change, less the hit threshold was -23.8%. The result for `O=C(CC(=O)c1ccccc1O)c1cccc(F)c1` reads -11.1%; that for `O=c1cc(O)c2sc(Nc3ccc(F)c(Cl)c3)nc2[nH]1`, -20.3%.

Regarding `O=C(CS(=O)(=O)Cc1ccccc1)Nc1ccc(Cl)cn1`, the activity change, less the hit threshold is -21.6%.

With `CC1CCc2c(sc(NS(=O)(=O)c3ccccc3)c2C(=O)OC(C)C)C1` (stereo not given), the activity change, less the hit threshold is 8.2% (active). For the compound `CCOC(=O)c1c(NC(=S)NC)sc2c1CC(C)(C)SC2`, the activity change, less the hit threshold is 97.7% (active). Turning to `CCCNC(=O)N(C)c1nncnc1C(=O)NC`, the activity change, less the hit threshold is -17.3%.

For the compound `Cn1c(CNC(=O)c2ccccc2F)nnc1SCc1nc2ccccc2c(=O)[nH]1`, the activity change, less the hit threshold was -4.7%. Then `O=C(C1CCN(S(=O)(=O)c2cc(Cl)ccc2Cl)CC1)N1CCOCC1`, with -26%; and `CCOC(=O)c1cnc(-n2nc(C)cc2C)nc1Nc1cccc(C(=O)O)c1`, with -13.4%; and `CSc1nc2sc3c(c2c(=S)[nH]1)CC(C)(C)OC3`, with 73.2% (active).

On to `Cc1ccc(-c2n[nH]c(=S)nc2-c2ccc(C)cc2)cc1`, for which the activity change, less the hit threshold was -7.1%. In the case of `CCNC(=S)Nc1nc2c(cc1C(=O)OCC)CCCC2`, the activity change, less the hit threshold is 6.4% (active). On to `Cc1ccc(NN=Nc2nc3c([nH]2)c(=O)n(C)c(=O)n3C)cc1`, for which the activity change, less the hit threshold was -16.4%.

On to `CC1CCCCC1n1c(=S)[nH]c2ccccc2c1=O` (stereo not given), for which the activity change, less the hit threshold was 6.6% (active). The result for `O=C1C(=O)N(CCN2CCOCC2)C(c2cccnc2)/C1=C(/O)c1ccc(Cl)cc1` (stereo not given) reads -17.6%. Turning to `O=C(NC(=S)N1CCc2ccccc21)c1ccccc1Br`, the activity change, less the hit threshold is 105% (active). Consider `C/C(=N/NC(=O)c1ccncc1)c1ccc2c(c1)OCO2`, for which the activity change, less the hit threshold is -22.1%. Consider `Cc1ccc(C(=O)NC(=S)N2CCN(c3cc(C)ccc3C)CC2)cc1`, for which the activity change, less the hit threshold is -8.7%. Turning to `Cc1ccc(NC(=S)NC(=O)c2ccc(Br)o2)c(C)c1`, the activity change, less the hit threshold was 8.1% (active). With `CCc1cccc(C)c1NC(=O)Cc1ccsc1`, the activity change, less the hit threshold is -12.4%. As for `CCOC(=O)c1sc2nc(C)nc(SCC(=O)N(C)C3CCS(=O)(=O)C3)c2c1C` (stereo not given), the activity change, less the hit threshold was -0.6%. For `O=C(NC(=S)N1CCc2ccccc21)c1ccc(Br)o1`, the activity change, less the hit threshold is 19.1% (active). Then `CCOc1cc(N2CCOCC2)c(OCC)cc1NC(=O)CCC1CCCC1`, with 75.8% (active); and `O=C1NC(=O)/C(=C/c2cc3c(cc2Br)OCO3)S1`, with -28.6%; and `Cc1[nH]cnc1CSCCN`, with -10.5%. As to `Cc1cccc(C(=O)NC(=S)N2CCc3ccccc3C2)c1`, the activity change, less the hit threshold is 20.8% (active). Consider `COc1ccc(NS(=O)(=O)c2ccc3ccccc3c2)c2ncccc12`, for which the activity change, less the hit threshold is -12.6%. Then `CCCCOC(=O)Cn1c2ccc(OC)cc2c2nc3ccccc3nc21`, with -3.3%; and `Cc1ccc(-c2cccc(C3CC=CC4C3C(=O)N(Cc3ccccc3)C4c3ccc4ccccc4c3)c2)cc1` (stereo not given), with -15.4%; and `S=c1nn[nH]n1C12CC3CC(CC(C3)C1)C2`, with 21.6% (active). The result for `Cc1ccc(C(C)C)cc1OCC(=O)Nc1ccc(N2CCCCC2)cc1` reads -13.5%; that for `COc1cccc(NC(=O)c2cncs2)c1`, -22.6%. On to `Cc1[nH]n(-c2ccc(Cl)cc2)c(=O)c1/C=N/c1nnc(-c2ccccc2)s1`, for which the activity change, less the hit threshold is 170% (active).

Regarding `O=C(Nc1ccc2[nH]c(=S)sc2c1)Nc1ccccc1F`, the activity change, less the hit threshold is -19%.

As for `CCc1ccc(NC(=O)C(=O)NNC(=O)c2ccc(OC)cc2)cc1`, the activity change, less the hit threshold was 100% (active). On to `O=C(Nc1ccc(Cl)c(-c2nc3ccccc3[nH]2)c1)c1cccnc1`, for which the activity change, less the hit threshold is -40.7%. For the compound `Cn1nnnc1SCC(=O)Nc1ccccn1`, the activity change, less the hit threshold is -5.9%.

For `Cc1ccc(/C=C/C(=O)C2C(=O)c3ccccc3C2=O)cc1`, the activity change, less the hit threshold is 48.1% (active). Consider `Cc1ccc(C(=O)Sc2cccccc2=O)cc1`, for which the activity change, less the hit threshold was 78.4% (active).

For the compound `COc1ccc(C)cc1NC(=O)Nc1ccc(C(=O)N2CCCC2)cc1`, the activity change, less the hit threshold was -13.8%. For `CCCCCCC1CCC(C(=O)N2CCOCC2)CC1` (stereo not given), the activity change, less the hit threshold is 5.9% (active). Consider `COc1ccc(CCNC(=O)c2ccc3c(c2)OCO3)cc1`, for which the activity change, less the hit threshold is -18%. Regarding `O=C(CN1C(=O)S/C(=C\c2cccs2)C1=O)Nc1ccc(O)c(C(=O)O)c1`, the activity change, less the hit threshold was -14%. Consider `CC12CCC(C(=O)OC3CCCCC3)(OC1=O)C2(C)C` (stereo not given), for which the activity change, less the hit threshold was -26.6%. For `CCOCCOCN(C#N)c1nc(OC)nc(N(C)C)n1`, the activity change, less the hit threshold is -20.4%.

Take `CCOC(=O)N1CCN(C(=O)c2ccc(CN(c3ccc(C)c(C)c3)S(C)(=O)=O)cc2)CC1`: the activity change, less the hit threshold is -15.6%. Turning to `O=C(NC(=S)Nc1ccccc1N1CCCC1)c1ccc([N+](=O)[O-])cc1`, the activity change, less the hit threshold was -8.4%. Take `Cc1ccc2[nH]c(=O)c(C(c3nnnn3C3CCCC3)N3CCCc4ccccc43)cc2c1` (stereo not given): the activity change, less the hit threshold is 13.3% (active). As for `O=C(NC(=S)Nc1ccccc1)c1csnn1`, the activity change, less the hit threshold is 81.6% (active). Turning to `CCCn1c(CC)nc([N+](=O)[O-])c1S(=O)(=O)c1ccccc1`, the activity change, less the hit threshold was -4.3%. Regarding `CCOC(=O)c1ccc(NC(=O)Cn2nnc(-c3ccccc3)n2)cc1`, the activity change, less the hit threshold is -26.4%.

For the compound `O=C(O)c1ccc2c(c1)C(=O)N(c1cc([N+](=O)[O-])ccn1)C2=O`, the activity change, less the hit threshold is -1.1%.

Take `Cc1ccc(NC2=CC(=O)OC(C)C2)cc1` (stereo not given): the activity change, less the hit threshold is -17.3%. As for `CN1C(=O)/C(=N\OC(=O)c2cccc3ccccc23)c2ccccc21`, the activity change, less the hit threshold is -9.4%. `CCN(Cc1ccccc1)C(=S)NC(=O)c1ccccc1Br`: the activity change, less the hit threshold was 66.7% (active).

Regarding `COc1ccc(NC(=O)CCN2C(=O)C3C4C=CC(C4)C3C2=O)cc1` (stereo not given), the activity change, less the hit threshold is -21.1%. Take `O=C(NC(=S)Nc1ccccc1)c1cccs1`: the activity change, less the hit threshold is 3.3% (active). In the case of `CCOC(=O)c1sc2ncnc(NCC(c3cccs3)N(C)C)c2c1C` (stereo not given), the activity change, less the hit threshold is 39.2% (active). With `CC(C)Oc1ccccc1C1(c2ccccc2)NC(=O)NC1=O` (stereo not given), the activity change, less the hit threshold is -22.4%. Turning to `Oc1c(Cl)cc(Cl)cc1Sc1cc(Cl)cc(Cl)c1O`, the activity change, less the hit threshold is -1.7%. The result for `Cc1cc(=O)oc2c3c(cc(OCC(=O)N[C@@H](Cc4ccccc4)C(=O)O)c12)OC(C)(C)CC3` reads -6.7%; that for `COc1nnc(-c2ccc(C)c(S(=O)(=O)NC(C)(C)CO)c2)c2ccccc12`, -9.1%; that for `CC1CCN(c2ccc3c(c2)S(=O)(=O)c2ccccc2C3=O)CC1`, -25.4%. `CN(C)C(=O)c1cc(C(=O)c2ccc(Cl)cc2Cl)c[nH]1`: the activity change, less the hit threshold was -14.9%.
